Pf growth 96h: P. falciparum growth inhibition at 96 hours; P. falciparum luciferase reporter growth, 96 h; Potency, µM (titrated, usually from 28.7 µM), usual class: inhibitors; 320,000 compounds, 6.9% hits; AID 504834
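Parasite growth measured via integrated firefly luciferase reporter in P. falciparum. Infected erythrocytes at 2% hematocrit, 0.05% parasitemia final were treated 96 hours at 37 C under 5% CO2, and luminescence was read.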
AMA1-RON2 inh: disrupts binding of P. falciparum AMA1 to RON2. Potency, µM (top dose mostly 58.2 µM), hits mostly inhibitors. 360,000 compounds, 0.2% hits. AlphaScreen AMA1-biotinylated RON2 peptide binding; also: nearly all actives have a fitted effect of over 45% in size
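AMA1 (3D7) with his tag at 25 nM final met compounds first, then biotinylated RON2 peptide at 25 nM; detection used donor plus acceptor beads, 10 µg/mL apiece, read by AlphaScreen after 30 min at room temperature.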
AmpC inh no detg: inhibitors of E. coli AmpC beta-lactamase without detergent | 330,000 compounds, 0.52% hits | AmpC nitrocefin hydrolysis, absorbance 480 nm, 0.0001% Triton | P00811 | Potency, µM (titrated, usually from 57.1 µM), most hits filed as inhibitors | AID 485341; also: nearly all actives have a fitted effect of over 20% in size
Target sequence (P00811 whole entry, looked up): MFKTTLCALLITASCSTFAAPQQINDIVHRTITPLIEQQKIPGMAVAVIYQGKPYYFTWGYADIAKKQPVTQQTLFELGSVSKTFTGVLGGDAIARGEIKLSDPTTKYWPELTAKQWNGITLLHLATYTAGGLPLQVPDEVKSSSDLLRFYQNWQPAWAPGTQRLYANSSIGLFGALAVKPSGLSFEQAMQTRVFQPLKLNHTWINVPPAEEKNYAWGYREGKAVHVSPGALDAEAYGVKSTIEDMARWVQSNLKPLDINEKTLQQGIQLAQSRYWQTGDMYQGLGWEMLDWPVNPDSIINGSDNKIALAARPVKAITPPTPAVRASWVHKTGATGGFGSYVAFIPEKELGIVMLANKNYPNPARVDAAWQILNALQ
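20 mM phosphate pH 7.0 + 0.01% (detergent screen) or 0.0001% Triton X-100; 5.3 nM AmpC reagent; cpd preinc 15 min RT; nitrocefin (800 uM stock) to start; A480 q20 s × 4 min; Activity was normalised to no-enzyme and no-compound control wells.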
AmpC inh detg: inhibitors of E. coli AmpC beta-lactamase with detergent; AmpC hydrolysis of nitrocefin, absorbance 480 nm, 0.01% Triton; Potency, µM (top dose mostly 114 µM), usual class: inhibitors; 370,000 compounds, 0.041% hits; also: nearly all actives have a fitted effect of over 25% in size
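20 mM phosphate pH 7.0 + 0.01% (detergent screen) or 0.0001% Triton X-100; 5.3 nM AmpC reagent; cpd preinc 15 min RT; nitrocefin (800 uM stock) to start; A480 q20 s × 4 min; Activity was normalised to no-enzyme and no-compound control wells.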
Pf growth 48h: P. falciparum growth inhibition at 48 hours (one generation); P. falciparum luciferase growth in erythrocytes, 48 h; Potency, µM (highest dose often 28.7 µM), actives largely listed as inhibitors; 310,000 compounds, 5.9% hits
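Cell-based growth assay: transgenic P. falciparum expressing firefly luciferase, cultured in red cells within RPMI 1640 containing 0.5% w/v Albumax, 24 mM bicarbonate and gentamycin. A drop in luciferase activity indicates inhibition.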
HCV inhibitor: blocks hepatitis C virus; AID 651820; Potency, µM (top dose mostly 41.8 µM), usual class: inhibitors; Huh7.5.1 HCVcc-Cre infection, luciferase reporter, 44 h; 340,000 compounds, 3.4% hits
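A cell-based infection assay in which seeded cells (1,000 per well) receive test compound after 4 h, are inoculated with HCVcc-Cre at approximately 0.5 moi, and are incubated 44 h before luminescence detection.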
Large screens that a line does not name were inactive. In the library only some 11% were active in any assay of this set; here they are far more common. Calls follow the shape of the dose curve; as a rule, active = well fitted curve in the direction sought with a large enough effect; inconclusive = small, poorly fitted or top-dose-only effect, or another doubt; inactive = no such curve, though single readings can be large; an effect the other way counts as inactive or inconclusive.

CCC(=O)N1CCc2cc(S(=O)(=O)NCCC(=O)Nc3ccc(CC)cc3)ccc21	none (no result: Pf growth 96h, AMA1-RON2 inh, AmpC inh no detg, Pf growth 48h, HCV inhibitor)
Cc1nc(CC(C)C)cc(C(=O)N2CCCC(CNS(=O)(=O)c3cccs3)C2)n1 (stereo unspecified)	Pf growth 96h 8.3µM
CC1Cc2cc(S(=O)(=O)N(Cc3ccccc3)C(C)C)ccc2N1C(=O)C1CCC1 (stereo unspecified)	none (no result: Pf growth 96h, AMA1-RON2 inh, AmpC inh no detg, Pf growth 48h, HCV inhibitor)
Cc1cc(C)n2nc(C(=O)N3CCN(c4ccc([N+](=O)[O-])cc4)CC3)nc2n1	Pf growth 96h 5.9µM, Pf growth 48h inconclusive
CCc1ccc(NC(=O)CSC2=Nc3ccccc3C3=NC(CC(=O)NCc4ccc5c(c4)OCO5)C(=O)N23)cc1 (stereo unspecified)	none (no result: Pf growth 96h, AMA1-RON2 inh, AmpC inh no detg, Pf growth 48h, HCV inhibitor)
CCOC(=O)N1CCN(C(=O)COc2cccc3c2CCN(Cc2ccc(F)cc2)C3=O)CC1	Pf growth 96h inconclusive, HCV inhibitor inconclusive
CCNC(=O)N1CCN(CCCC(c2ccc(F)cc2)c2ccc(F)cc2)CC1	Pf growth 96h 1.7µM, AmpC inh detg inconclusive, Pf growth 48h 1.5µM, HCV inhibitor inconclusive
COc1ccc(N2CCN(C(=O)c3nc4nc(C)cc(C)n4n3)CC2)cc1	Pf growth 48h inconclusive
CCOC(=O)C1=C(C)C2C3C(=O)N(c4cc(C)ccc4C)C(=O)C3C1(C)C1C(=O)N(c3cc(C)ccc3C)C(=O)C21 (stereo unspecified)	Pf growth 96h inconclusive, Pf growth 48h 13µM
O=C(Nc1cc(-c2ccc(Cl)cc2)no1)c1ccc(F)cc1	none (no result: Pf growth 96h, AMA1-RON2 inh, AmpC inh no detg, Pf growth 48h, HCV inhibitor)
N=c1c2ccccc2nnn1-c1ccc(C(F)(F)F)cc1	Pf growth 96h inconclusive, Pf growth 48h 0.29µM
Cc1ccc2c(c1)C1CN(C)CCC1N2C(=O)Nc1ccc(Cl)cc1 (stereo unspecified)	Pf growth 96h 10µM, Pf growth 48h 10µM
Cc1ccccc1-c1nc(CNC(=O)NC2CCCCC2)c(C)o1	none (no result: Pf growth 96h, AMA1-RON2 inh, AmpC inh no detg, Pf growth 48h, HCV inhibitor)
CCN(c1ccccc1)S(=O)(=O)c1c(C)noc1C	Pf growth 48h inconclusive
Cc1ccc(Nc2nc(CSc3nnc(-c4cccnc4)n3-c3ccccc3C)cs2)cc1	Pf growth 96h inconclusive, HCV inhibitor 32µM
CCc1ccc(N(C(=O)C(F)(F)F)C(C(=O)NC2CCCCC2)c2ccncc2)cc1 (stereo unspecified)	Pf growth 96h 2.6µM, AmpC inh no detg 0.56µM, Pf growth 48h 13µM
Fc1ccc(NC(=S)N2CCn3cccc3C2c2cccnc2)cc1 (stereo unspecified)	Pf growth 48h inconclusive
COc1cc(-c2nc(C(=O)NC3CCN(Cc4ccccc4)CC3)cc3c2[nH]c2ccccc23)cc(OC)c1OC	Pf growth 96h 2.1µM, AmpC inh detg inconclusive, Pf growth 48h inconclusive, HCV inhibitor inconclusive
CCN(c1ccccc1)S(=O)(=O)c1ccc2c(c1)CC(C)N2C(=O)C1CC1 (stereo unspecified)	Pf growth 96h 4.1µM, Pf growth 48h inconclusive, HCV inhibitor inconclusive
CCN1C(=O)[C@H]2[C@@H](c3ccc(-c4ccc5c(c4)OCO5)c(OC)c3)N[C@@](Cc3ccccc3)(C(=O)OC)[C@H]2C1=O	Pf growth 96h inconclusive, AmpC inh detg inconclusive, Pf growth 48h 1.2µM, HCV inhibitor inconclusive
Cc1ccc(N=Nc2c(N)n[nH]c2N)cc1	none
O=C(Cn1c(=O)oc2cc(S(=O)(=O)N3CCc4ccccc43)ccc21)NC1CCCC1	Pf growth 96h inconclusive, AmpC inh detg inconclusive, HCV inhibitor inconclusive (no result: Pf growth 48h)
CC(C)(C)OC(=O)N1CCC(N2CCN(Cc3ccccc3)C(=O)C2=O)CC1	none (no result: Pf growth 96h, AMA1-RON2 inh, AmpC inh no detg, Pf growth 48h, HCV inhibitor)
CC(=O)c1ccc(N2CCN(c3ncnc4c3c(-c3ccccc3)cn4-c3ccc(Cl)cc3)CC2)cc1	none (no result: Pf growth 96h, AMA1-RON2 inh, AmpC inh no detg, Pf growth 48h, HCV inhibitor)
Cc1cc(Br)cc(C)c1OCC(=O)Nc1ccc(S(=O)(=O)Nc2ncccn2)cc1	none (no result: Pf growth 96h, AMA1-RON2 inh, AmpC inh no detg, Pf growth 48h, HCV inhibitor)
Cc1ccc2nc(C)c3c(c2c1)N(c1ccc(F)cc1)CC3	Pf growth 96h 13µM, Pf growth 48h inconclusive, HCV inhibitor inconclusive
COc1ccccc1NC(=O)c1cn(CCC#N)nc1-c1ccc(F)cc1	Pf growth 96h 12µM
Nc1nc(SCc2ccccc2[N+](=O)[O-])c2ncn(Cc3ccccc3)c2n1	HCV inhibitor 11µM (no result: Pf growth 96h, AmpC inh no detg, AmpC inh detg, Pf growth 48h)
COc1ccc(S(=O)(=O)N(CC(=O)Nc2ccc(OC)cc2OC)c2ccc(Cl)cc2)cc1	none (no result: Pf growth 96h, AMA1-RON2 inh, AmpC inh no detg, Pf growth 48h, HCV inhibitor)
Cc1cccc(C)c1NC(=O)COC(=O)C1Cc2ccccc2CN1C(=O)c1ccccc1 (stereo unspecified)	Pf growth 48h inconclusive
CCc1c(C)nc2cc(-c3ccc(OC)c(OC)c3)nn2c1NCC1CC1	Pf growth 96h inconclusive, HCV inhibitor 11µM (no result: Pf growth 48h)
CC(=O)N1c2ccc(S(=O)(=O)N(C)CC(=O)NC(C)c3ccccc3)cc2CC1C (stereo unspecified)	Pf growth 96h 9.3µM, AmpC inh detg inconclusive, HCV inhibitor inconclusive
Cc1ccc(Nc2nc(CSc3nnc(-c4ccccc4)n3C)cs2)cc1	Pf growth 96h inconclusive, HCV inhibitor inconclusive
